MLL AF4-AF9 inh = inhibitors of human MLL-AF4/AF9 interaction. inhibition, % at 10 µM. AID 651704. P42568. 0.47% of 350,000 active. AlphaScreen, biotin-AF4 peptide binding to FLAG-AF9;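 active = every replicate reaching a set inhibition limit, whatever the replicate mean, cut at about 25% in these data; inconclusive = mean inhibition reaches that limit but some replicates miss it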
CASP6 VEID inh = inhibitors of human caspase-6; P55212; purified caspase-6, Z-VEID-R110 cleavage fluorescence; inhibition, % at 12.5 µM; 0.53% of 350,000 active; AID 686996;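 active = mean inhibition across replicates at least about 35%, with every replicate also reaching that limit, limit read from the data; inconclusive = only one of the two criteria met; inactive = neither criterion met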
Target sequence (P55212 24-179 limits assumed): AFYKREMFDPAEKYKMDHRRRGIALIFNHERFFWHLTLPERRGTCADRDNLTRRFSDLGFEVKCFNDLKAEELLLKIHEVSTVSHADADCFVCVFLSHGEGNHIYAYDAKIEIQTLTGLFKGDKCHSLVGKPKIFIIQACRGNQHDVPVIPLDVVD
Target sequence (P55212 194-293 limits assumed): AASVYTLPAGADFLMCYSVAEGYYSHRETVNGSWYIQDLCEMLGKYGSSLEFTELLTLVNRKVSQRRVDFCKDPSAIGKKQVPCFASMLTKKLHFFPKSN
RAD52 anneal inh = RAD52 (human) annealing inhibition | recombinant RAD52 DNA annealing, FRET fluorescence | inhibition, % at 18.7 µM | 0.46% of 360,000 active | AID 651710;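 active = every replicate showing at least 50% inhibition; inconclusive = mean inhibition at least 50% but not in every replicate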
Glyco luc inh = N-linked glycosylation inhibition | 0.23% of 360,000 active | D54 ERlucT glycosylation luciferase reporter, 24 h; percent of 100 nM tunicamycin response | AID 588692 | reporter increase, % at 12.5 µM;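 active = mean luciferase reporter signal, scaled so untreated is 0 and the glycosylation-blocking control 100, at or above a set limit in every replicate; inconclusive = mean reaches the limit but not every replicate does; inactive = mean below the limit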;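 also: luciferase carries N-glycosylation sites so blocking glycosylation raises the light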
RAD54 inh = blocks human RAD54 Holliday junction branch migration; Q92698; FAM/BHQ fluorescence; inhibition, % at 10.4 µM; 0.14% of 360,000 active;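 active = mean normalized replicate activity at least 40 and at least half of replicates scoring 40 or more; inconclusive = only one of the two criteria met; inactive = mean below 40 and under half of replicates reaching 40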;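 also: inhibitors cause a drop in the FAM fluorescence signal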
Rad54 DNA ctr = counter-screen for Rad54 inhibitors: DNA binding compounds; shares compounds with RAD54 inh; AC50, µM (titrated, usually from 35 µM); Acridine orange-DNA displacement, fluorescence polarization, 20 min; AID 651673; 8% of 460 active;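 active = signal drop giving an AC50 within twice the top valid tested concentration of each sample, actives reach about 35 µM in these data; inactive = activity opposite to expected, plus the rest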;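 also: polarization loss reports compound binding to salmon sperm DNA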
Numbers stand for hits; – = inactive; ? = inconclusive; · = no result given. Sampled rows, rich in hits. Any-hit rate of the full collection: about 1.2%.

SMILES	MLL AF4-AF9 inh	CASP6 VEID inh	RAD52 anneal inh	Glyco luc inh	RAD54 inh	Rad54 DNA ctr
Cc1ccccc1Nc1cc2ccccc2c(=O)[nH]1	·	·	·	–	·	·
CCOC(=O)c1cnc2c(Cl)cccc2c1NCCCN1CCOCC1	–	–	–	–	?	–
CCN1CCN(CCCNC(=O)c2cc3c(=O)oc4ccc(C)cc4c3s2)CC1	–	–	–	–	52.6	–
Cc1ccc2oc(=O)c3cc(C(=O)NCCCN4C(C)CCCC4C)sc3c2c1 (centres undefined)	–	–	–	–	53.8	–
Cn1c(C(=O)NCCN2CCCCCC2)cc2c(=O)n(C)c3ccccc3c21	–	–	–	–	56.3	–
COc1cc(OC)c(/C=C2\C(=O)Nc3ccccc32)c(OC)c1	–	–	–	·	·	·
C[C@@H]1CN([C@H](C)CO)C(=O)c2cc(NC(=O)CCC(F)(F)F)ccc2O[C@@H](C)CCCCO[C@@H]1CN(C)C(=O)Cc1ccccc1	·	·	·	·	–	·
COc1ccc(C(=O)/C=C2/C(=O)Nc3ccccc32)cc1	–	–	–	?	–	·
COc1ccc(CCNC(=O)c2cc3c(=O)n4cccc(C)c4nc3n(CCCN3CCOCC3)c2=N)cc1	–	–	–	–	58.8	–
CCN1CCN(Cc2ccc(NC(=O)c3cc(NC(=O)c4cc(-c5ccc(OC)cc5)n[nH]4)cc(OC)c3)cc2C(F)(F)F)CC1	–	–	–	–	–	·
Cc1ccc2nc(C)c3c(c2c1)N(c1ccc(F)cc1)CC3	·	–	–	–	?	–
CCN(CC)CCSc1nc(O)c(-c2ccccc2)c(=O)n1-c1ccccc1	–	–	–	–	–	·
CC1CCCCC1NC(=O)C1Cc2ccccc2CN1S(C)(=O)=O (centres undefined)	·	·	·	–	?	–
N#C[C@@H]1[C@H](c2ccc(-c3cccc(F)c3)cc2)[C@@H](CO)N1C(=O)NC1CCCCC1	–	–	–	·	·	·
Cc1cccc2cc3c(N)c(C#N)sc3nc12	·	·	·	–	70.5	–
CN(C)c1cc(NC(=O)CNC(C)(C)C)c2ccccc2n1	·	–	–	–	76.0	–
Cc1cccn2c(=O)c3cc(C(=O)NCC4CCCO4)c(=N)n(C4CCCCC4)c3nc12 (centres undefined)	–	–	–	–	?	–
CC1CCN(CCCNC(=O)c2cc3c(=O)n(C)c4ccccc4c3n2C)CC1	–	–	–	–	59.4	–
CCCCN(CC)CCCNC(=O)c1cc2c(=O)n(C)c3ccccc3c2n1C	–	–	–	–	61.3	–
CCOC(=O)c1cnc2c(CC)cccc2c1NCCCN1CCOCC1	–	–	–	–	?	–
Cn1c(C(=O)NCCCN2CCOCC2)cc2c(=O)n(C)c3ccccc3c21	–	–	–	–	?	–
CCc1nc(Nc2ccncc2)c2oc3ccccc3c2n1	·	·	·	–	65.8	–
C=C(C)CN(CC)c1nc(N)c2c(N)nc3c(c2c1C#N)CC(=O)N3C12CC3CC(CC(C3)C1)C2	·	·	·	·	–	·
NC(=N\N=Cc1ccccc1)/C(N)=N/N=Cc1ccccc1	–	–	–	–	–	·
CCOc1cc2nc(-c3ccc(OC)c(OC)c3)nc(NCCCN3CCOCC3)c2cc1OC	·	·	·	–	84.6	–
SMILES	MLL AF4-AF9 inh	CASP6 VEID inh	RAD52 anneal inh	Glyco luc inh	RAD54 inh	Rad54 DNA ctr
CCCCCOC(=O)Cn1c(=O)oc2ccccc21	–	–	–	–	–	·
Cc1ccc2oc(=O)c3cc(C(=O)NCCCN4CCN(C)CC4)sc3c2c1	–	–	–	–	62.2	–
CCOCCCn1c(=N)c(C(=O)NCCN2CCOCC2)cc2c(=O)n3cccc(C)c3nc21	·	·	·	–	68.8	–
CN1OC[C@@H]2CN(S(=O)(=O)c3ccccc3)[C@H](c3ccc(N4CCCCC4)cc3)C[C@@H]21	–	–	–	–	–	·
C[C@H](CO)N1C[C@H](C)[C@H](CN(C)Cc2cccc(C(F)(F)F)c2)Oc2ncc(/C=C/c3ccccc3)cc2C1=O	–	–	–	·	–	·
CO[C@@H]1CN(C)C(=O)c2ccc(NS(=O)(=O)c3cn(C)cn3)cc2OC[C@@H](C)N(CC2CC2)C[C@H]1C	–	–	–	·	–	·
